Assay results reported in PubChem BioAssay AID504832 (National Center for Advancing Translational Sciences (NCATS), 2011).
In all, about 310,000 compounds went through this assay and about 18,000 (5.8%) were called active. Roughly 22% stayed inconclusive and do not appear here. The sample as a whole holds a higher share of actives than the screen did. A number with no mark means an inactive call. The call rests on the fitted dose curve; in most records, active means well fitted inhibition curve with a large enough effect; inconclusive means small, poorly fitted or top-dose-only effect, or another doubt; inactive means no such curve, though single readings can be large or run the other way.

assay: Primary qHTS for delayed death inhibitors of the malarial parasite plastid, 48 hour incubation; conditions: P. falciparum luciferase growth in erythrocytes; series mostly up to 28.7 µM; activity change, negative = inhibition: at the top concentration
Description: The goal of this screen is to discover new antimalarial compounds that act by inhibiting the development of the apicoplast in the malarial parasite Plasmodium falciparum. The biochemical processes that make this organelle essential for erythrocytic stage parasites are not well understood. However, antibiotics such as azithromycin and tetracycline, which target the apicoplast translational machinery, have a potent antimalarial effect.
We have developed a cell-based assay that measures parasite growth based on the expression of an integrated copy of a firefly luciferase reporter. To detect small molecules that cause this "delayed death" phenotype, erythrocytes infected with the luciferase-expressing parasites were incubated with compounds for either one or two generations, corresponding to 48 and 96 hours, respectively. Compounds that inhibit parasite growth in the second generation, but not the first, should be enriched in antimalarials that target the apicoplast. Growth inhibition is detected by a decrease in luciferase activity.
Assay Provider: David Fidock and Eric Ekland, Columbia University
Keywords: NIH Roadmap, MLPCN, MLI, MLSMR, qHTS, NCGC, qHTS, malaria, luciferase, viability
Four microliters of culture medium (RPMI 1640 with 0.5% w/v Albumax (GIBCO), 24 mM sodium bicarbonate and 10 ug/mL gentamycin) were dispensed by a Multi-drop Combi into white solid 1536-well plates (Grenier) and 23 nL compound was added by a pin tool. Four microliters of infected erythrocytes (2% hematocrit, 0.1% parasitemia final concentration) in culture medium were dispensed and the plates incubated for 48 hours at 37 C in 5% CO2. Two microliters of luciferase detection reagent was added and luminescence was detected by a ViewLux (PerkinElmer) reader.
On the % scale 0 is the no-effect control and ±100 the full control effect; potency means the concentration at half of the fitted maximal effect.

Compared with `COc1ccc(CN2C(=O)CN=C2Nc2ccc(C)cc2C)cc1`, `COc1ccc(-c2nnc(SCC(=O)Nc3cccnc3Cl)n2C)cc1` is higher in “activity change, negative = inhibition” value: -2.89% for the first, 8.45% for the second.

Compared with `CCn1c(CN2C(=O)CSc3ccccc32)n[nH]c1=S`, `Cc1c(C=O)n(C)n(-c2ccccc2)c1=O` is higher in “activity change, negative = inhibition” value: -12.7% for the first, 8.37% for the second.

Compared with `O=S(=O)(NCCc1ccc(Cl)cc1)c1cccs1`, `CCc1ccc(NC(=O)CCNS(=O)(=O)c2cccs2)cc1` is higher in “activity change, negative = inhibition” value: 20.8% for the first, 28.1% for the second.

Going from `Cc1cc(NC(C)C)n2c(nc3ccccc32)c1C#N` to `Cc1ccccc1-c1nc(C#N)c(NCc2ccco2)o1`, the “activity change, negative = inhibition” value rises from -23.9% to 4.33%.

First: COc1ccc(CCN2CC(C(=O)NCCN3CCNC3=O)CCC2=O)cc1 (stereo unspecified)
Second: COc1ccc(NC(=O)C2=C(C)NC(=O)NC2c2ccccc2[N+](=O)[O-])cc1 (stereo unspecified)
The “activity change, negative = inhibition” value of the first is higher: 29% for the first, -0.334% for the second.

Going from `CC1CCN(S(=O)(=O)c2ccc(S(=O)(=O)NCc3ccco3)cc2)CC1` to `Cc1ccc(S(=O)(=O)N2CCC(C(=O)N[C@@H](C)C(=O)NCc3ccco3)CC2)cc1`, the “activity change, negative = inhibition” value falls from 7.63% to -1.32%.

Compared with `O=C(O)C1CCCCC1C(=O)N1CCN(S(=O)(=O)c2ccc(F)cc2)CC1` (stereo unspecified), `O=C(CN1CCN(S(=O)(=O)c2ccc(F)cc2)CC1)NC1CC1` is lower in “activity change, negative = inhibition” value: 17.8% for the first, 9.53% for the second.

Going from `C=CCOc1ccc(/C=C/C(=O)OC(C)C(=O)Nc2ccc(NC(C)=O)cc2)cc1` (stereo unspecified) to `COc1ccccc1C(=O)COC(=O)CNS(=O)(=O)c1ccc(NC(C)=O)cc1`, the “activity change, negative = inhibition” value falls from 32.7% to 6.09%.

Compared with `O=C(CN1CCCCCC1)Nc1ccc(Br)cc1[N+](=O)[O-]`, `O=C(Nc1ccc(S(=O)(=O)N2CCCCCC2)cc1)c1c(F)cccc1F` is higher in “activity change, negative = inhibition” value: 17.6% for the first, 32.2% for the second.

Going from `Cc1cc(OCC(=O)N(C)c2c(N)n(Cc3ccccc3)c(=O)[nH]c2=O)c(C(C)C)cc1Cl` to `COc1cc(C2C(C(=O)c3ccc(C)o3)=C(O)C(=O)N2CCc2ccccc2)ccc1O` (stereo unspecified), the “activity change, negative = inhibition” value rises from -4.06% to 56.4%.

Going from `COc1ccc(CCN(C)CCN2C(=O)c3ccccc3C2=O)cc1OC` to `COc1cc(CO)ccc1OCC(=O)Nc1cccc2ccccc12`, the “activity change, negative = inhibition” value rises from 0.247% to 0.965%.

Compared with `COCCOC(=O)C1=C(C)Nc2nc(C)nn2C1c1ccccc1` (stereo unspecified), `Cc1ccc(C)c(NC(=O)COC(=O)CSc2ccccc2)c1` is lower in “activity change, negative = inhibition” value: 3.78% for the first, -2.8% for the second.

First: COCCN1CCN(C(=O)c2cc(COc3ccc(F)cc3Cl)on2)CC1
Second: CCC1(C)NC(=O)N(CC(=O)N2CCN(c3cccc(Cl)c3)CC2)C1=O (stereo unspecified)
The “activity change, negative = inhibition” value of the first is higher: 5.96% for the first, -20% for the second.

Compared with `CC1CC(C)CN(S(=O)(=O)c2cccc3nonc23)C1` (stereo unspecified), `Cc1cccc(C)c1NC(=O)N1CC(C)OC(C)C1` (stereo unspecified) is lower in “activity change, negative = inhibition” value: 32.9% for the first, -2.21% for the second.

Going from `C=CCn1c(SCC(=O)NCCCO)nc2sc3c(c2c1=O)CCC3` to `CC(C)c1nc(SCC(=O)Nc2cccc(C(=O)O)c2)c2c3c(sc2n1)CCCC3`, the “activity change, negative = inhibition” value rises from -8.06% to 27.6%.

Going from `O=C(CN1C(=O)C2C3CCC(C3)C2C1=O)Oc1ccc2ccccc2c1` (stereo unspecified) to `O=C(CNC(=O)c1ccc2ccccc2c1)Nc1ncccc1O`, the “activity change, negative = inhibition” value rises from 8.88% to 96.1%.

First: Cc1ccc(C)n1C(Cc1ccccc1)C(=O)O (stereo unspecified)
Second: CN(CCc1ccccc1)c1ccc([N+](=O)[O-])cn1
The “activity change, negative = inhibition” value of the first is lower: 4.96% for the first, 39.2% for the second.

Going from `CC(OC(=O)CN1C(=O)C2CCCCC2C1=O)C(=O)Nc1ncc(Cl)cc1Cl` (stereo unspecified) to `Cc1sc2nc(CSCC(=O)NC3CCCCC3)[nH]c(=O)c2c1C`, the “activity change, negative = inhibition” value rises from -0.453% to 47.3%.

Going from `CNC(=O)CN1C(=O)NC(c2ccccc2)(c2ccccc2)C1=O` to `O=C(CCNC(=O)c1ccccc1)Nc1nc2ccccc2s1`, the “activity change, negative = inhibition” value rises from 19% to 109%.

Going from `COc1ccccc1/C=C1\SC(=O)N(CCC(=O)N(C)C2CCS(=O)(=O)C2)C1=O` (stereo unspecified) to `CCC(=O)c1ccc(OC(=O)/C=C/c2cc(OC)c(OC)c(OC)c2)cc1`, the “activity change, negative = inhibition” value rises from -8.56% to 10.4%.

First: CN1CCN(C(CNS(=O)(=O)c2cccs2)c2cccnc2)CC1 (stereo unspecified)
Second: Cc1ccc(C)c(NC(=S)NCC(c2cccnc2)N2CCOCC2)c1 (stereo unspecified)
The “activity change, negative = inhibition” value of the first is higher: 22.3% for the first, 18.8% for the second.

First: CC(C)(CNC(=O)CNC(=O)C1CCCCC1)N1CCOCC1
Second: O=C(N/N=C/c1ccccn1)c1ccc(S(=O)(=O)N2CCCCCC2)cc1
The “activity change, negative = inhibition” value of the first is higher: -4.63% for the first, -4.68% for the second.

Compared with `O=C(NC(=S)Nc1ccc(Cl)c(C(=O)O)c1)c1cncc(Br)c1`, `CN1CCN(C(=S)SCC(=O)Nc2ccc(Cl)cc2C(=O)c2ccccc2)CC1` is lower in “activity change, negative = inhibition” value: 36% for the first, 0% for the second.

First: O=C(COC(=O)c1ccccc1)Nc1ccc(Cl)cc1C(=O)c1ccccc1
Second: Cc1ccc(NC(=O)CN(C)C(=O)Cn2nnc(-c3ccccc3)n2)cc1
The “activity change, negative = inhibition” value of the first is higher: 12.9% for the first, 12% for the second.

Going from `O=C(Nc1cccnc1)c1cccc(S(=O)(=O)N2CCCC2)c1` to `O=C(Nc1cccc(F)c1)c1ccc(S(=O)(=O)N2CCCC2)cc1`, the “activity change, negative = inhibition” value falls from -11.3% to -26.6%.

With `O=C(COc1ccc(Cl)cc1Cl)N/N=C/c1ccccn1` the “activity change, negative = inhibition” value was -14%.

In the case of `CC(C)(C)c1ccc(CN2C(=O)CN=C(c3ccccc3)c3ccccc32)cc1`, the Potency is reported as 2.08 µM (active).
For `Cc1cc(NCc2ccco2)n2c(nc3ccccc32)c1C#N`, the Potency was 4.15 µM (active).
In the case of `O=S(=O)(c1ccc(F)cc1)N1CCN(C(=S)NCc2ccco2)CC1`, the Potency is reported as 1.47 µM (active).
For `O=S(=O)(c1ccc(F)cc1)N1CCN(C(=S)NC2CCCC2)CC1`, the Potency was 7.38 µM (active).
With `COc1ccc(CCN2C(=O)c3[nH]nc(-c4ccccc4O)c3C2c2ccc(C)cc2)cc1OC` (stereo unspecified) the Potency was 9.28 µM (active).
In the case of `COC(=O)c1nc2n(n1)C(c1ccc([N+](=O)[O-])cc1)C(C(=O)Nc1ccc(Cl)cc1)=C(C)N2` (stereo unspecified), the Potency is reported as 1.65 µM (active).
In the case of `CC1=CC(C)(C)Nc2ccc(OC(=O)CN3C(=O)C4CCCCC4C3=O)cc21` (stereo unspecified), the Potency is reported as 10.4 µM (active).
In the case of `CC1=CC(C)(C)Nc2ccc(OC(=O)C(Cc3ccccc3)N3C(=O)C4CCCCC4C3=O)cc21` (stereo unspecified), the Potency is reported as 13.1 µM (active).
In the case of `CCC1(c2ccccc2)C(=O)NC(=O)N(C)C1=O` (stereo unspecified), the Potency is reported as 16.9 µM (active).
For `O=C(NCC(c1cccnc1)N1CCN(c2ccccc2)CC1)Oc1ccccc1` (stereo unspecified), the Potency was 13.1 µM (active).
In the case of `O=C(CCNS(=O)(=O)c1ccccc1)Nc1ccc(Cl)cc1C(=O)c1ccccc1`, the Potency is reported as 11.7 µM (active).
In the case of `O=C(Nc1ncccc1O)c1ccc(S(=O)(=O)N2CCCCCC2)cc1`, the Potency is reported as 4.15 µM (active).
In the case of `O=C(Nc1ncccc1O)c1ccc(C(=O)c2ccccc2)cc1`, the Potency is reported as 0.738 µM (active).
With `O=C(Nc1ncccc1O)c1ccc(S(=O)(=O)N2CCCC2)cc1` the Potency was 3.29 µM (active).

For `O=C(NC(=O)c1ccccc1)Nc1ccccc1O`, the activity change, negative = inhibition was -2.78% [at 0.00184 µM].
